Rows were chosen to be rich in hits. Some 1.6% of all compounds tested hit in one or more screens of this group.
KCNQ2 block – rat KCNQ2 potassium channel inhibitors, primary screen, cell-based, CHO-K1, FluxOR thallium flux, B-score; AID 2156, 2009; 20 min; active compounds read low; Potassium voltage-gated channel subfamily KQT member 2 (Rattus norvegicus), O88943; B-score at 10 µM; 310,000 compounds, 1.1% hits;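 active = fluorescence ratio B-score at most minus 3 library SDs, with starting brightness B-score within 2 library SDs, cut at about -5.5 in these data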
Target sequence (O88943 whole entry, looked up): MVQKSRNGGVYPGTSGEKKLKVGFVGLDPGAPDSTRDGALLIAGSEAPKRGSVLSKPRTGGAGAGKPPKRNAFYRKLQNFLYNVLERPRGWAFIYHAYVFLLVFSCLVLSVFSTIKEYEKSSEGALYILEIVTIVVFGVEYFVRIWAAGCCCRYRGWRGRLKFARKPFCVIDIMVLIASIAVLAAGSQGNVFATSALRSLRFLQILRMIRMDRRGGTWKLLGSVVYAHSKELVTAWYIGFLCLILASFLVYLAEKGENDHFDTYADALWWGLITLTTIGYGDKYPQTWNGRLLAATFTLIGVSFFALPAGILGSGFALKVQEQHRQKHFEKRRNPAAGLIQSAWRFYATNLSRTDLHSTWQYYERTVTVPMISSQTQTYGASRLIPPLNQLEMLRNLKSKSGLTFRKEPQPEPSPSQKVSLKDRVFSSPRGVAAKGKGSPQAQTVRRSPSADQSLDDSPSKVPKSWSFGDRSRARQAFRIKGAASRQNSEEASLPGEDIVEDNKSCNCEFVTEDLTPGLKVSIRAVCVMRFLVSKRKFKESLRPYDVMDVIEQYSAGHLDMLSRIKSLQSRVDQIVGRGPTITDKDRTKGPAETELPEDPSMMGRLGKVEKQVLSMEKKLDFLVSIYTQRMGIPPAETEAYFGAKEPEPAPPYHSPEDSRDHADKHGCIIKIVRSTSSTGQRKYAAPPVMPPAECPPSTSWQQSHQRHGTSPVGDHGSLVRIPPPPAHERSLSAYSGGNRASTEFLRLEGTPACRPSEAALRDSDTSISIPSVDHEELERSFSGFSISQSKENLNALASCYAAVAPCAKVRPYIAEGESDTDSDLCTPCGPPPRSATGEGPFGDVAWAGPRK
KCNQ2 pot – potentiators of rat KCNQ2 potassium channel; Potassium voltage-gated channel subfamily KQT member 2 (Rattus norvegicus), O88943; CHO-K1 KCNQ2, FluxOR thallium flux fluorescence; active compounds read high; B-score at 10 µM; 310,000 compounds, 0.54% hits; AID 2239, 2010;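 active = fluorescence ratio B-score at least 3 SD of library B-scores, with initial fluorescence B-score within 3 of them, cut at about 5.3 in these data; same plate scores as AID 2156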;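 note: B-score of peak minus minimum over baseline fluorescence ratio after K+ and Tl+ stimulus; positive B-score means potentiation of KCNQ2 with more thallium influx and brighter signal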
KCNQ2 block conf – rat KCNQ2 potassium channel inhibitors, confirmation, cell-based, thallium flux. shares compounds with KCNQ2 block. KCNQ2-expressing cells, inhibition; active compounds read low. activity change, negative = inhibition, % at 10 µM. 1,000 compounds, 57% hits. AID 493025, 2011
KCNQ1 spec – human KCNQ1 channel inhibition, counter-screen for KCNQ2 inhibitor project, cell-based, FluxOR thallium flux; shares compounds with KCNQ2 block; KCNQ1-expressing cells, FluxOR thallium flux fluorescence; active compounds read low; activity change, negative = inhibition, % at 10 µM; 1,000 compounds, 15% hits;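 active = activity change at least 3 SD of negative controls below their mean in both duplicate wells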;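 note: CHO cells stably transfected with KCNQ1 and depolarized by potassium stimulus; peak minus minimum fluorescence over baseline after thallium addition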
CHO Tl ctr – thallium flux change in parental CHO cells, counter-screen for KCNQ2 inhibitor project. activity change, % at 10 µM. active compounds read low. 1,000 compounds, 14% hits. shares compounds with KCNQ2 block. AID 493029, 2011
KCNQ2 inh confirm – rat KCNQ2 channel inhibitors, confirmation, cell-based, automated patch clamp, single concentration | shares compounds with KCNQ2 block | KCNQ2-expressing cells, automated patch clamp current | calls only at 10 µM | 550 compounds, 49% hits | AID 588531, 2011
Of the large screens only hits and unclear results are named; the others gave an inactive call (follow-up assays come after a bar, where shown). Unless noted, the rule behind the calls is not given here.

COc1ccccc1-c1ccc(SCc2ccc([N+](=O)[O-])cc2)nn1	none (no result: KCNQ2 pot)
Cc1cc(Br)c(NC(=O)COC(=O)C2CC2C)c(Br)c1 (configuration not stated)	none
Cc1ccccc1CSCCNC(=O)COc1ccc(Cl)cc1	KCNQ2 block -8.57 | KCNQ2 block conf inactive | KCNQ1 spec inactive | CHO Tl ctr inactive
CC1CN(S(=O)(=O)c2cccc(C(=O)N(CCc3ccccc3)Cc3ccccc3)c2)CC(C)O1 (configuration not stated)	KCNQ2 block -8.3 | KCNQ2 block conf -32.5% | KCNQ1 spec -27.0% | CHO Tl ctr inactive | KCNQ2 inh confirm active
O=C(Nn1c(SCc2cccc([N+](=O)[O-])c2)nc2ccccc2c1=O)c1ccccc1	KCNQ2 block -8.9 | KCNQ2 block conf -38% | KCNQ1 spec -40% | CHO Tl ctr -32% | KCNQ2 inh confirm active

Screening data (PubChem)
